Tgondii IFNg – T. gondii growth inhibition with IFN-gamma, primary screen, cell-based; Toxoplasma gondii growth in IFN-gamma-treated host cells; active compounds read low; activity change, negative = inhibition, % (test concentration not listed); actives 3.8% (n = 69,000); in the data active = activity change below about -70%, passing the limit was not always enough;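 note: host cells are HeLa cells infected with Toxoplasma gondii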
The depositor's hits bear a star; i = inactive; ! = not confirmed by another sample. This is one part of a sample in which hits are shown more often than they occur.

SMILES | Tgondii IFNg
Cc1ccc(NC(=O)Cn2c(=O)ccc3cc(S(=O)(=O)N4CCC(C)CC4)ccc32)cc1Cl | -93*
COc1cc(OC)nc(/C=C/c2ccccc2)n1 | -13
Cc1cc(F)c(Nc2ncnc3cc(OCc4ccccc4)ccc23)cc1O | -77*
Cn1ccnc1-c1ccc(N2CCN(C/C=C/c3ccccc3)CC2)nn1 | 13
O=C(NCCc1csc(-c2cccc(F)c2)n1)C(=O)Nc1cccc(F)c1 | -56
CC(=O)N1CCC(C(=O)NCc2ccccc2)(N(Cc2ccccc2C)C(=O)c2ccc(C)cc2)CC1 | 36
Clc1ccc(C2=CC(c3cccs3)n3nnnc3N2)c(Cl)c1 (stereo not drawn) | -64
CCC(C)C(c1n[nH]c(CCc2ccccc2)n1)N1Cc2ccccc2C1=O (stereo not drawn) | -4
C=C(C)COc1ccccc1C(=O)NC(C)c1cn2ncsc2n1 (stereo not drawn) | 8
COc1ccc(CN2CC3(COC(C(=O)N4CCCC4)C3)c3ccccc32)cc1 (stereo not drawn) | -79*
CN(Cc1ccco1)CC1CCC2(COCCN(C(N)=O)C2)O1 (stereo not drawn) | 5
CN(C)S(=O)(=O)N1CCC[C@]2(C[C@@H](OCC3CC3)CO2)C1 | -1
CCCCOc1ccc(CC(=O)NO)cc1 | -100*!
CCO[C@H]1CC2CC1CN2C(=O)c1cccc(C#N)c1 (stereo partly drawn) | 64
Cc1ccc(Cl)cc1NC(=O)Nc1ccc(-c2nc(-c3ccccc3)co2)cc1 | -39
CCNc1ccc(C)cc1C(=O)N1CCCC(c2n[nH]c(=O)n2CC)C1 (stereo not drawn) | -3
CCN1c2cc(C)ccc2-n2cccc2C12CCN(C(=O)Nc1ccc(C)c(F)c1)CC2 | 22
CNC(=S)N1N=C(c2c(-c3ccccc3)c3cc(Cl)ccc3[nH]c2=O)CC1c1ccccc1OC (stereo not drawn) | -40
O=C(c1ccncc1)N1CCCC2(CCCN2Cc2cccc(Cl)c2)C1 (stereo not drawn) | 13
Cc1nc(-c2ccccc2)c(C(=O)NCCCc2csc(N)n2)s1 | 1
Cc1ccc(-c2ccc(C(=O)N(C)CC(O)CO)cc2)o1 (stereo not drawn) | 1
Cc1ccc(C(=O)CSc2nnc(-c3ccncc3)n2C)cc1 | -3
COc1cc(NC(=O)Nc2ccc(-c3nc(-c4ccc(C)cc4)co3)cc2)cc(OC)c1OC | -39
COc1cc(C(=O)Nc2ccccc2-c2nc3ccccc3s2)cc(OC)c1OC | -90*
CCS(=O)(=O)N1CCC2(CN(c3ccccc3)C(=O)CN2C)C1 (stereo not drawn) | -3
SMILES | Tgondii IFNg
O=S(=O)(Nc1ccccc1Sc1c(Cl)cncc1Cl)c1ccc(Cl)cc1 | -55
CN1CC[C@@H](c2c(O)cc(O)c3c(=O)cc(-c4ccccc4Cl)oc23)[C@@H]1CO | -74*
COc1cccc(S(=O)(=O)Nc2ccc3c(c2)C(=O)N(C)C[C@@H](OC)[C@@H](C)CN(Cc2ccccc2F)[C@H](C)CO3)c1 | -53
O=c1[nH]c(O)c(N=Nc2ccc(S(=O)(=O)N3CCCC3)cc2)c(=O)[nH]1 | -74*
CCN1CCN(C(=O)c2scnc2C)C(Cc2ccccc2-c2ccccc2OC)C1=O (stereo not drawn) | 152
O=C(O)/C=C/c1ccc(-c2ccc(O)c(C34CC5CC(CC(C5)C3)C4)c2)cc1 | -79*
CCN(C(=O)c1cc(-c2ccccn2)n[nH]1)C1CCN(C)CC1 | -10
C[C@@H]1CN([C@@H](C)CO)C(=O)Cc2cc(NS(=O)(=O)c3ccc(Cl)cc3)ccc2O[C@@H]1CN(C)C(=O)Nc1ccc(C(F)(F)F)cc1 | -79*
COc1ccc(C2(C(=O)N3CCCC(N(C)C)CC3)CCCC2)cc1 (stereo not drawn) | 5
Cc1oc(-c2ccc(OC(C)C)cc2)nc1Cn1c(=O)c2cccnc2n(-c2ccccc2)c1=O | 34
CCc1ccc(CNC(=O)Cn2ncc3c(N4CCOCC4)ncnc32)cc1 | 279
c1cc2c(cc1N1CCC(N3CCOC4(CNCCOC4)C3)CC1)CCC2 (stereo not drawn) | -8
COc1ccccc1C(=O)NCCc1csc(-c2ccc(F)cc2)n1 | -93*
N#CCN1CCOC2(CCN(C(=O)c3ccc[nH]3)CC2)c2ccccc21 | 38
Cc1nc2sc3c(c2c(=O)[nH]1)CCC3 | 11
O=C(CN1C(=O)CCc2cc(S(=O)(=O)N3CCCCC3)ccc21)NC1CCCc2ccccc21 (stereo not drawn) | -13
CSc1ccc(C2c3[nH]c4ccccc4c3CCN2C(=O)c2ccc(Cl)cc2)cc1 (stereo not drawn) | 60
COc1ccc(-c2cn3cc(C)ccc3n2)cc1 | 317
Cn1cc(CN2C[C@H]3CCCO[C@H]3[C@H](NS(C)(=O)=O)C2)cn1 | -2
COc1ccccc1-c1ccc2c(c1)[C@H]1[C@H](CCN1S(=O)(=O)c1ccc(C)cc1)[C@@H](CO)N2 | -63
COc1ccc(Nc2nccc(NCCO)n2)cc1 | 85
O=C(Nc1csc(-c2ccc(Cl)cc2)c1)c1cccnc1Oc1ccc(Cl)cc1 | 70
COC(=O)c1c(NCc2ccc(OC)cc2)c2cccc(Cl)c2[nH]c1=O | -29
CC(=O)[C@@]1(O)CC[C@H]2[C@@H]3C[C@H](C)C4=CC(=O)CC[C@]4(C)[C@H]3CC[C@@]21C | 5
CN1CCC2(CCOCC2NC(=O)c2ccccc2)CC1 (stereo not drawn) | -1
SMILES | Tgondii IFNg
O=C(NCCc1csc(-c2ccccc2)n1)c1cccs1 | 246
CC(=O)N1CCC2(CC1)CCN(C(=O)C1CC1)C2 | -2
O=C(O)CCCN(c1ccccc1C(=O)O)S(=O)(=O)/C=C/c1ccccc1 | 2
FC(F)(F)c1ccc(NCC2CNCCOC2)nc1 (stereo not drawn) | 5
CCOC(=O)N1CCC2(CC1)N=C(c1ccccc1O)CC(c1cc(Cl)ccc1O)N2 (stereo not drawn) | -36
CN1C(=O)c2cc(NC(=O)c3cccc(F)c3)ccc2OC[C@@H]2O[C@H](CC(=O)NCc3ccccc3Cl)CC[C@H]21 | -22
COc1ccc(NC(=O)Cn2c(=O)cc(C(=O)N3CCc4ccccc4C3)c3ccccc32)c(OC)c1 | -17
O=C(/C=C\n1cnc(-c2cc(C(F)(F)F)cc(C(F)(F)F)c2)n1)NNc1cnccn1 | -69
C[C@@H]1CNC(=O)[C@H](Cc2ccc(C(F)(F)F)cc2)CCn2nncc2COC1 | -5
C[C@@H]1CN([C@@H](C)CO)C(=O)c2cc(NS(=O)(=O)c3ccc(Cl)cc3)ccc2O[C@@H](C)CCCCO[C@@H]1CN(C)Cc1ccncc1 | -113*
O=C(O)C1CN(C(=O)c2ccccc2Oc2ccccc2)CCN1 (stereo not drawn) | -3
Cc1noc(C)c1NC(=O)Nc1ccc2c(c1)C(=O)N([C@@H](C)CO)C[C@@H](C)[C@@H](CN(C)S(=O)(=O)c1cccs1)OCCCC[C@H](C)O2 | i
COc1ccc(-c2ccccc2[C@@H]2[C@@H](C#N)N(C(=O)NC3CCCCC3)[C@H]2CO)cc1 | 6
Cc1ccc2[nH]cc(-c3nccc(C(F)(F)F)n3)c2c1 | -12
Cc1ccccc1CSCC(=O)Nc1c[nH]c(=O)[nH]c1=O | 15
O=C(NC1CCc2[nH]ncc2C1)c1cccc(CC2CCNCC2)c1 (stereo not drawn) | 3
COC(=O)c1c(NCc2ccc(SC)cc2)c2cccc(Cl)c2[nH]c1=O | -79*
CCCCS(=O)(=O)N1C[C@H]2C[C@H](C(=O)Nc3ccccc3)[C@@H](C1)O2 | -2
Cc1ccc2c(n1)N(CC1CC1)CCN(C(=O)c1ccc[nH]1)C2 | 52
CCc1cc2c(cc1C(C)=O)C(C)(C)CCC2(C)C | 17
Cn1c(SCC(=O)c2ccc3c(c2)OCCO3)nnc1-c1ccc2ccccc2c1 | -95*
CCn1c(C2CCN(c3ncnc4sc(C)cc34)CC2)n[nH]c1=O | -7
Cc1cc(SCC(=O)Nc2ccccc2)nc(SCc2ccc(Cl)cc2)n1 | 23
COc1ccc(CNC(=O)CC2N=C3c4ccccc4N=C(SCc4ccc(C)cc4)N3C2=O)cc1 (stereo not drawn) | -21
Cn1nc(C(=O)Nc2ccc(N3CCCCC3)c(C(F)(F)F)c2)ccc1=O | -54
